Experimental findings from PubChem BioAssay (NCATS) are described below.

Records with an inconclusive call do not appear. The source made the active and inactive calls. Calls come from the whole dose curve; as a rule, active = well fitted curve in the direction sought with a large enough effect; inconclusive = small, poorly fitted or top-dose-only effect, or another doubt; inactive = no such curve, though single readings can be large; an effect the other way counts as inactive or inconclusive.
Potency is the fitted concentration of half-maximal effect.

A short description of one experiment: qHTS of pediatric cancer cell lines to identify multiple opportunities for drug repurposing: Primary screen for RD cells (AID 1347104).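 For activity change, negative = cytotoxic: plate controls were DMSO for no effect and bortezomib for full effect.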 Note: nearly all actives have a fitted effect of over 55% in size. As to conditions: RD rhabdomyosarcoma viability, CellTiter-Glo luminescence, 48 h; series mostly up to 46 µM; activity change, negative = cytotoxic: at the top concentration. The method in brief: (§1)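 Viability was measured as metabolically active cells after 48 hours of treatment, read by CellTiter-Glo luminescence. Compounds were tested at multiple final concentrations, giving concentration-response curves.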
Take `Cn1cc(-c2cnn3c(N)c(Br)c([C@H]4CCCNC4)nc23)cn1`: the Potency was 1.05 µM (active).

For the molecule `N#Cc1c(C2CCNCC2)cc(-c2c(O)cccc2OCC2CC2)nc1N`, the Potency is 16.6 µM (active).

Take `CN(CC(=O)N(Cc1ccc(C2CCCCC2)cc1)c1ccc(C(=O)O)c(O)c1)S(=O)(=O)c1c(F)c(F)c(F)c(F)c1F`: the Potency was 37.2 µM (active).

On to `C=CC(=O)N1CCc2ccc(-n3c(=O)ccc4cnc5ccc(-c6cnn(C)c6)cc5c43)cc21`, for which the Potency is 4.69 µM (active).

Take `CC(C)c1cnn2c(NCc3ccccc3)cc(NCCCCCCN)nc12`: the Potency is 18.7 µM (active).

On to `O=C(O)CCCCCC(=O)NN=C1CCCC1`, for which the “activity change, negative = cytotoxic” value is -17.9% (inactive).

`C#C[C@]1(O)CC[C@@H]2[C@@H]3CCc4cc(O)ccc4[C@H]3CC[C@@]21C`: the Potency is 18.7 µM (active).

Consider `CCOC(=O)N1CCN([N+]([O-])=NOc2ccc([N+](=O)[O-])cc2[N+](=O)[O-])CC1`, for which the Potency was 18.7 µM (active).

In the case of `C=Cc1c(C)c2cc3nc(cc4[nH]c(cc5nc(cc1[nH]2)C(C)=C5CCC(=O)O)c(CCC(=O)OC)c4C)[C@@]1(C)C3=CC=C(C(=O)OC)[C@H]1C(=O)OC`, the Potency is 0.105 µM (active).

Consider `Cc1cnn(C)c1C(=O)Nc1cc(Nc2ccc3c(C=Cc4ccccn4)n[nH]c3c2)ccc1F`, for which the Potency is 18.7 µM (active).

`Cc1cncc2cccc(S(=O)(=O)N3CCCN(C(=O)CN)C[C@@H]3C)c12`: the “activity change, negative = cytotoxic” value was 6.06% (inactive).

Turning to `N#CC(=C(O)c1ccc(Cl)cc1Cl)c1nc2cc(Cl)ccc2c(=O)[nH]1`, the “activity change, negative = cytotoxic” value was -16.9% (inactive).

On to `CCc1cc(C(C)=NOCc2ccc(C3CCCCC3)c(C(F)(F)F)c2)ccc1CN1CC(C(=O)O)C1`, for which the Potency was 5.9 µM (active).

Regarding `C[C@@H](NCc1cc2ccccc2[nH]1)c1cccc2ccccc12`, the “activity change, negative = cytotoxic” value is -10.3% (inactive).

Regarding `Cc1cn([C@@H]2O[C@H](CO)[C@@H](O)[C@H]2F)c(=O)[nH]c1=O`, the “activity change, negative = cytotoxic” value is -12.7% (inactive).

`C=C[C@@H]1CN2CCC1C[C@H]2[C@H](O)c1ccnc2ccc(OC)cc12` (stereo not given in full): the “activity change, negative = cytotoxic” value is -3.68% (inactive).

For the molecule `C[C@]12CCC(=O)C=C1[C@@H]1CC1[C@H]1[C@H]3[C@@H]4C[C@H]4[C@@]4(CCC(=O)O4)[C@@]3(C)CC[C@H]12` (stereo not given in full), the “activity change, negative = cytotoxic” value was -7.77% (inactive).

In the case of `CCCNC(=O)[C@H]1O[C@H]1C(=O)N[C@H](C(=O)N1CCC[C@@H]1C(=O)OC)C(C)CC` (stereo not given in full), the Potency is 10.5 µM (active).

With `CCN(CC)Cc1ccc2cc(COC(=O)Nc3ccc(C(=O)NO)cc3)ccc2c1`, the Potency is 2.35 µM (active).

For the molecule `COc1cc(OC)c(NC(=O)Nc2cc(C)on2)cc1Cl`, the “activity change, negative = cytotoxic” value was -4.76% (inactive).

As for `O=C(O)c1ccc(Nc2ncc3c(n2)-c2ccc(Cl)cc2C(c2c(F)cccc2F)=NC3)cc1`, the Potency is 29.6 µM (active).

For the molecule `COc1cc(C[C@@H](CO)[C@H](CO)Cc2ccc(O)c(OC)c2)ccc1O`, the Potency is 0.526 µM (active).

In the case of `CCCCCCCCCCCCc1ccc(S(=O)(=O)Nc2nncs2)cc1`, the “activity change, negative = cytotoxic” value was 4.03% (inactive).

For `Cn1cc(C2=C(c3c4n(c5ccccc35)CCC(CN)C4)C(=O)NC2=O)c2ccccc21` (stereo not given), the Potency is 29.6 µM (active).

In the case of `C#Cc1cccc(Nc2ncnc3cc(OCCOC)c(OCCO)cc23)c1`, the Potency was 1.66 µM (active).

With `CCOC(=O)C=C[C@H](C[C@@H]1CCNC1=O)NC(=O)[C@@H](CC(=O)[C@@H](NC(=O)c1cc(C)on1)C(C)C)Cc1ccc(F)cc1`, the “activity change, negative = cytotoxic” value is 6.18% (inactive).

Take `CN(C)CCN1C(=O)c2cccc3cc(N)cc(c23)C1=O`: the Potency was 18.7 µM (active).

Regarding `NC(=O)c1ncn([C@@H]2O[C@H](CO)[C@@H](O)[C@@H]2O)c1N`, the “activity change, negative = cytotoxic” value was -9.67% (inactive).

Consider `Oc1cc2c(cc1O)C1c3ccc(O)c(O)c3OCC1(O)C2` (stereo not given), for which the “activity change, negative = cytotoxic” value is 12.3% (inactive).

Consider `Nc1ncn([C@@H]2O[C@H](CO)[C@@H](O)[C@@H]2O)c(=O)n1`, for which the Potency is 5.9 µM (active).

For `CN(C)c1ccc2cc(C(=O)N[C@@H](CCCN=C(N)CCl)C(=O)NCc3ccccc3)ccc2c1`, the Potency was 13.2 µM (active).

In the case of `CCCc1nc(C(C)(C)O)c(C(=O)O)n1Cc1ccc(-c2ccccc2-c2nn[nH]n2)cc1`, the “activity change, negative = cytotoxic” value is 9.85% (inactive).

Consider `C[C@H](O)[C@@H]1C(=O)N2C(C(=O)O)=C(S[C@@H]3CN[C@H](CNS(N)(=O)=O)C3)[C@@H](C)[C@@H]12`, for which the “activity change, negative = cytotoxic” value is -0.684% (inactive).

Regarding `Cc1ccccc1C(=O)Nc1ccc(C(=O)N2CCCC(O)c3cc(Cl)ccc32)c(C)c1` (stereo not given), the “activity change, negative = cytotoxic” value is -21.3% (inactive).

The next experiment can be described thus: qHTS of pediatric cancer cell lines to identify multiple opportunities for drug repurposing: Primary screen for MG 63 (6-TG R) cells (AID 1347105). For activity change, negative = cytotoxic: % is set by controls: 0 for no effect and ±100 for the full control effect. Note: nearly all actives have a fitted effect of over 50% in size. As to conditions: MG 63 (6-TG R) viability, CellTiter-Glo, 48 h; series mostly up to 46 µM; activity change, negative = cytotoxic: at the top concentration. In a few lines: as §1
Take `CC(C)c1cnn2c(NCc3ccccc3)cc(NCCCCCCN)nc12`: the Potency is 5.9 µM (active).

As to `O=C(O)CCCCCC(=O)NN=C1CCCC1`, the “activity change, negative = cytotoxic” value is -7.62% (inactive).

As to `C=Cc1c(C)c2cc3nc(cc4[nH]c(cc5nc(cc1[nH]2)C(C)=C5CCC(=O)O)c(CCC(=O)OC)c4C)[C@@]1(C)C3=CC=C(C(=O)OC)[C@H]1C(=O)OC`, the Potency was 1.18 µM (active).

For the molecule `Cc1cncc2cccc(S(=O)(=O)N3CCCN(C(=O)CN)C[C@@H]3C)c12`, the “activity change, negative = cytotoxic” value is -29.2% (inactive).

In the case of `C[C@@H](NCc1cc2ccccc2[nH]1)c1cccc2ccccc12`, the “activity change, negative = cytotoxic” value was -1.44% (inactive).

Take `C=C[C@@H]1CN2CCC1C[C@H]2[C@H](O)c1ccnc2ccc(OC)cc12` (stereo not given in full): the “activity change, negative = cytotoxic” value is -16% (inactive).

On to `C[C@]12CCC(=O)C=C1[C@@H]1CC1[C@H]1[C@H]3[C@@H]4C[C@H]4[C@@]4(CCC(=O)O4)[C@@]3(C)CC[C@H]12` (stereo not given in full), for which the “activity change, negative = cytotoxic” value was -25.1% (inactive).

For `COc1cc(OC)c(NC(=O)Nc2cc(C)on2)cc1Cl`, the “activity change, negative = cytotoxic” value is 13.5% (inactive).

As to `O=C(O)c1ccc(Nc2ncc3c(n2)-c2ccc(Cl)cc2C(c2c(F)cccc2F)=NC3)cc1`, the Potency was 23.5 µM (active).

For the molecule `N#CC(=C(N)Sc1ccc(N)cc1)c1ccccc1C(F)(F)F`, the “activity change, negative = cytotoxic” value is -8.54% (inactive).

In the case of `COc1cc(C[C@@H](CO)[C@H](CO)Cc2ccc(O)c(OC)c2)ccc1O`, the Potency is 0.935 µM (active).

For `CCCCCCCCCCCCc1ccc(S(=O)(=O)Nc2nncs2)cc1`, the “activity change, negative = cytotoxic” value was -14.9% (inactive).

`N=c1ccn2c(n1)O[C@H]1[C@@H](O)[C@@H](CO)O[C@H]12`: the “activity change, negative = cytotoxic” value was -11.2% (inactive).

Regarding `CCOC(=O)C=C[C@H](C[C@@H]1CCNC1=O)NC(=O)[C@@H](CC(=O)[C@@H](NC(=O)c1cc(C)on1)C(C)C)Cc1ccc(F)cc1`, the “activity change, negative = cytotoxic” value was -8.94% (inactive).

Turning to `Oc1cc2c(cc1O)C1c3ccc(O)c(O)c3OCC1(O)C2` (stereo not given), the “activity change, negative = cytotoxic” value is 3.58% (inactive).

In the case of `Nc1ncn([C@@H]2O[C@H](CO)[C@@H](O)[C@@H]2O)c(=O)n1`, the “activity change, negative = cytotoxic” value is -13.8% (inactive).
